Screens as filed in PubChem.
A selection: hits, their analogues and other compounds. The true share with any hit is near 18%.
TDP1 inh: TDP1 (human) enzyme inhibition. hit rate 0.28% among 350,000. Potency, µM (doses to about 130 µM), inactives show at the top dose activity change, negative = inhibition, hits mostly inhibitors. recombinant TDP1, AlphaScreen DNA substrate cleavage. Q9NUW8. AID 485290; further: potency means the concentration at half of the fitted maximal effect; on the % scale 0 is the no-effect control and ±100 the full control effect; nearly all actives have a fitted effect of over 40% in size
Target sequence (Q9NUW8 whole entry, looked up): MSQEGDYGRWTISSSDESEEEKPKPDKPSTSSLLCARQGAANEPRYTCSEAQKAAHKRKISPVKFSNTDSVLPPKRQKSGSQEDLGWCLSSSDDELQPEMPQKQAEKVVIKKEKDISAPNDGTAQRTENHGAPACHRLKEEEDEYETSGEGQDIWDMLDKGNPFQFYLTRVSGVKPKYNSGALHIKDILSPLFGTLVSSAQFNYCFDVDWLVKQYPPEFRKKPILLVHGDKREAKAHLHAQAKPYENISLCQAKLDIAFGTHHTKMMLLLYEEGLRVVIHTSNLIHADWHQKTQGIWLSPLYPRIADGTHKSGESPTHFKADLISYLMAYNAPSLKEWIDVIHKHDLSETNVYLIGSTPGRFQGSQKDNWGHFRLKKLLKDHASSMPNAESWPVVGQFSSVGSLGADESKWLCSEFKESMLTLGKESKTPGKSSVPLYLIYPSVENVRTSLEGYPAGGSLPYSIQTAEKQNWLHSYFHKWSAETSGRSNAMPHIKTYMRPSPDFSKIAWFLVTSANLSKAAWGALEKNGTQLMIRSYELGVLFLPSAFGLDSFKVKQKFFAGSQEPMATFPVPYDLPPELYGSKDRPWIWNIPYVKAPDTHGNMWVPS
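AlphaScreen read-out: signal falls as enzyme removes the 3' tyrosine-FITC from a 5'-biotinylated DNA oligo (15 nM, 5 min, RT). Enzyme was E. coli-made recombinant Tdp1 at 1 nM, exposed to compound for 15 min beforehand; beads 10 ug/ml, 10 min.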
IL-1B inflam inh: inhibitors of inflammasome signaling (IL-1 beta secretion). hit rate 4.7% among 360,000. activity change, % at 57.5 µM. THP-1 LPS/ATP IL-1B secretion, AlphaLISA, 16 h; active compounds read low; in the data active means activity change below about -50%; inconclusive means mostly about -30% to -49%; further: on the % scale 0 is the no-effect control and ±100 the full control effect
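Secreted IL-1B measured by AlphaLISA bead assay after 16 h compound exposure of THP-1 cells; compounds (final up to 57.5 uM) added 1 h before LPS (250 ng/mL) and ATP (1.25 mM) stimulation; lower signal means less secretion.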
HepG2 tox: HepG2 cytotoxicity, counter-screen for TGF-b inhibitors; HepG2 CAGA-GFP viability, ATP luminescence, 18 h; hit rate 0.76% among 410,000; Potency, µM (series often up to 46.1 µM), inactives show at the top dose activity change, negative = cytotoxicity, most hits filed as cytotoxic; further: potency means the concentration at half of the fitted maximal effect
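HepG2 CAGA-GFP cells (1000/well, DMEM with 1% FBS) received compound, then TGF-beta at 500 pg/mL final, and were incubated 18 hours at 37 degrees C. Viability was read by CellTiter-Glo luminescence. Media-only wells were set as complete cell-killing and DMSO as no toxicity.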
TGFb inhibitor: inhibitors of TGF-b signaling. HepG2 CAGA-GFP TGF-b/SMAD3 reporter, GFP fluorescence, 18 h; TGF-beta stimulated, 500 pg/mL final. hit rate 1.2% among 410,000. Potency, µM (series often up to 46.1 µM), inactives show top-dose activity, negative = inhibition, actives largely listed as inhibitors; further: potency means the concentration at half of the fitted maximal effect; on the % scale 0 is the no-effect control and ±100 the full control effect; nearly all actives have a fitted effect of over 65% in size
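Inhibition of TGF-beta-driven CAGA-GFP reporter expression in HEPG2 cells is measured by cellular GFP fluorescence after 18 h stimulation with 500 pg/mL recombinant TGF-beta in 1% FBS medium at 37 degrees C.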
DT40 TDP1 no CPT: qHTS for Inhibitors of human tyrosyl-DNA phosphodiesterase 1 (TDP1): qHTS in cells in absence of CPT; DT40 Tdp1-/- hTDP1 cells, no CPT, ATP luminescence, 48 h; Potency, µM (top dose mostly 46.2 µM), without a hit: at the highest dose activity change, negative = growth inhibition, usual class: inhibitors; hit rate 15% among 420,000; AID 686978, 2013; further: potency means the concentration at half of the fitted maximal effect; on the % scale 0 is the no-effect control and ±100 the full control effect; nearly all actives have a fitted effect of over 55% in size
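DT40 Tdp1-/-;hTDP1 cells, no CPT (DMSO vehicle only), 400 cells/well; compounds pin-transferred; ≥48 hr, 37 °C; CellTiter-Glo 30 min RT dark, luminescence read.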
TDP1 cell CPT: DT40-hTDP1 cell growth loss with CPT | chicken DT40 Tdp1-/-;hTDP1 cells + 20 nM CPT, ATP luminescence, 48 h | Potency, µM (titrated, usually from 46.2 µM), inactives show top-dose activity change, negative = growth inhibition, most hits filed as inhibitors | hit rate 12% among 420,000 | AID 686979; further: potency means the concentration at half of the fitted maximal effect; on the % scale 0 is the no-effect control and ±100 the full control effect; nearly all actives have a fitted effect of over 55% in size
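Chicken DT40 Tdp1-/- cells complemented with human TDP1, 400 cells/well, exposed to compounds plus 20 nM camptothecin for at least 48 h at 37 C; viability read as ATP content by CellTiter-Glo luminescence.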
* = called active by the depositor; u = inconclusive; x = no result shown; [ ] = dose if it differs, or a comment. Unless noted, the call rests on the fitted dose curve; in most records, active means well fitted curve in the direction sought with a large enough effect; inconclusive means small, poorly fitted or top-dose-only effect, or another doubt; inactive means no such curve, though single readings can be large; an effect the other way counts as inactive or inconclusive.

SMILES | TDP1 inh | IL-1B inflam inh | HepG2 tox | TGFb inhibitor | DT40 TDP1 no CPT | TDP1 cell CPT
CCOc1cc(N2CCOCC2)c(OCC)cc1NC(=O)c1c(-c2ccccc2Cl)noc1C | 9.6% | -2.6 | -1.1% | -5.2% | 7.31µM* | 10.3µM*
COc1ccc(Cl)cc1Cn1c(C)c(C(=O)NCc2cccc(Cl)c2)sc1=O | x | 0.0 | -4.4% | -23.8% | u | 14.6µM*
Cc1ccc(-c2nnc(Cc3ccc(Cl)cc3)o2)cc1 | -7.8% | 0.0 | -3.7% | u | u | -17.7%
COc1ccc2c(C)cc(N3CCCCCC3)nc2c1 | -13.9% | -67.2* | -18.0% | -10.7% | u | u
Cc1ccc(S(=O)(=O)Oc2ccc(/C=N/NC(=O)c3nn(C)cc3Cl)cc2)cc1 | 2.4% | 0.0 | -14.1% | 0.0% | -9.1% | -23.4%
CCOC(=O)[C@@H]1[C@H]2COc3cc(OC)ccc3[C@H]2N2C(=O)N(c3cccc(Cl)c3)C(=O)[C@@]12C | x | -25.8 | -5.4% | -10.3% | u | u
CCN1C(=O)[C@H]2[C@@H](c3ccc(-c4ccc5c(c4)OCO5)cc3)N3CCC[C@@]3(C(=O)OC)[C@H]2C1=O | 6.2% | -26.0 | -21.2% | -4.2% | 11.6µM* | u
Cc1nn(CC(O)COc2ccc3c(c2)CCC3)c(C)c1Br (centres undefined) | 2.1% | 1.6 | -62.2% | u | u | u
NCCC[C@H](N)CC(=O)N[C@H]1CNC(=O)[C@@H]([C@@H]2C[C@H](O)N=C(N)N2)NC(=O)/C(=C/NC(N)=O)NC(=O)[C@@H](CO)NC(=O)[C@@H](CO)NC1=O | -2.2%[56.1 µM] | x | x | x | x | x
COC/C=C/C1=CC2=CC(=O)C(C)(OC(=O)c3cnc4ccccc4n3)C(=O)C2=CN1c1ccc(OC)cc1 (centres undefined) | 15.5%[12.3 µM] | 14.9 | -1.0% | u | u | u
CC(=O)N1CCN(CC(=O)c2ccc(Br)cc2)CC1 | 2.4% | 26.9 | -13.4% | -19.0% | -20.7% | -21.2%
CCS(=O)(=O)c1nc(S(=O)(=O)c2ccc(Cl)cc2)c(N2CCC(C(N)=O)CC2)s1 | 3.3% | -17.6 | -3.2% | -0.8% | 14.4% | 10.2%
COc1cc2ccccc2cc1C(=O)OCC(=O)N1CCOCC1 | 2.0% | -14.4 | -2.1% | -12.0% | -21.7% | -6.9%
Cc1[nH]c2ccccc2c1C(=O)C(=O)N1CC(C)OC(C)C1 (centres undefined) | 2.7% | -3.2 | -5.6% | -12.5% | -8.4% | -0.8%
O=C(CN1CCOCC1)NCc1cc([N+](=O)[O-])ccc1O | x | 0.0 | 1.2% | 4.5% | 13.4% | -0.3%
COc1ccc(-n2c(C)cc(-c3cn4cccc(C)c4n3)c2C)cc1 | 6.5% | 28.2 | 0.3% | u | u | u
COC(=O)[C@]1(Cc2ccccc2)N[C@H](CN(C)C(=O)C2CCCCC2)[C@@H]2C(=O)N(C)C(=O)[C@@H]21 | 0.5% | -8.7 | 8.8% | 10.5% | -8.1% | -0.7%
C=CCSc1nc2ccccc2n1C(=O)/C=C/c1ccc(OC)c(OC)c1 | 0.0% | -101.8* | -9.2% | -6.3% | 3.55µM* | 5.01µM*
CCOC(=O)C1CCCN(C(=O)c2ccc3oc(CCc4ccccc4)nc3c2)C1 (centres undefined) | 2.1% | 9.1 | 1.0% | -1.0% | u | -27.5%
O=C(C[C@H]1C/C=C\C[C@H](Cc2ccc(F)cc2)C(=O)O[C@@H](c2ccccc2)CNC1=O)N[C@H](CO)Cc1ccccc1 | 0.3% | -8.1 | -23.3% | -20.6% | 10.3µM* | u
N#CC(/C(=N/S(=O)(=O)c1cccs1)c1ccccc1)c1nc2ccccc2[nH]1 (centres undefined) | 6.6% | 1.2 | -30.2% | u | 7.31µM* | -25.3%
O=C(NC(c1ccc(Cl)cc1)c1cnccn1)C1CCN(Cc2cccc(C(F)(F)F)c2)CC1 (centres undefined) | x | x | -29.9% | -24.4% | 8.2µM* | 11.6µM*
CC(C)COC(=O)N1CCCCC1c1cc(C(=O)N2CCOCC2)no1 (centres undefined) | x | 55.1 | 3.4% | 0.9% | -12.3% | -2.2%
CCCN(CCC)C(=O)CSc1c2c(nc3ccc(Cl)cc13)CCCC2 | 0.0% | x | -96.7% | -29.4% | u | 18.4µM*
COc1ccc(-c2noc(CSc3nnc(-c4ccncc4)n3-c3ccc(C)cc3)n2)cc1 | 9.8% | x | -23.6% | -3.8% | u | u
